# From article PMC4336329 (PLoS ONE, 2015)
# Screen size: about 310,000 compounds; about 14,000 (4.5%) showed an effect of 50% or more. Effects have a minus sign here. The sample as a whole holds a higher share of strong results than the screen did.
# Molecular target: human ether-à-go-go-related gene (hERG) potassium channel (human, UniProt Q12809)
# Test: primary screen, population patch clamp on CHO cells stably expressing hERG; higher = less effect of the substance
# 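Note: peak tail current of the secondary pulse compared with the same well before compound.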
# human ether-à-go-go-related gene (hERG) potassium channel, sequence (Q12809 whole entry, looked up): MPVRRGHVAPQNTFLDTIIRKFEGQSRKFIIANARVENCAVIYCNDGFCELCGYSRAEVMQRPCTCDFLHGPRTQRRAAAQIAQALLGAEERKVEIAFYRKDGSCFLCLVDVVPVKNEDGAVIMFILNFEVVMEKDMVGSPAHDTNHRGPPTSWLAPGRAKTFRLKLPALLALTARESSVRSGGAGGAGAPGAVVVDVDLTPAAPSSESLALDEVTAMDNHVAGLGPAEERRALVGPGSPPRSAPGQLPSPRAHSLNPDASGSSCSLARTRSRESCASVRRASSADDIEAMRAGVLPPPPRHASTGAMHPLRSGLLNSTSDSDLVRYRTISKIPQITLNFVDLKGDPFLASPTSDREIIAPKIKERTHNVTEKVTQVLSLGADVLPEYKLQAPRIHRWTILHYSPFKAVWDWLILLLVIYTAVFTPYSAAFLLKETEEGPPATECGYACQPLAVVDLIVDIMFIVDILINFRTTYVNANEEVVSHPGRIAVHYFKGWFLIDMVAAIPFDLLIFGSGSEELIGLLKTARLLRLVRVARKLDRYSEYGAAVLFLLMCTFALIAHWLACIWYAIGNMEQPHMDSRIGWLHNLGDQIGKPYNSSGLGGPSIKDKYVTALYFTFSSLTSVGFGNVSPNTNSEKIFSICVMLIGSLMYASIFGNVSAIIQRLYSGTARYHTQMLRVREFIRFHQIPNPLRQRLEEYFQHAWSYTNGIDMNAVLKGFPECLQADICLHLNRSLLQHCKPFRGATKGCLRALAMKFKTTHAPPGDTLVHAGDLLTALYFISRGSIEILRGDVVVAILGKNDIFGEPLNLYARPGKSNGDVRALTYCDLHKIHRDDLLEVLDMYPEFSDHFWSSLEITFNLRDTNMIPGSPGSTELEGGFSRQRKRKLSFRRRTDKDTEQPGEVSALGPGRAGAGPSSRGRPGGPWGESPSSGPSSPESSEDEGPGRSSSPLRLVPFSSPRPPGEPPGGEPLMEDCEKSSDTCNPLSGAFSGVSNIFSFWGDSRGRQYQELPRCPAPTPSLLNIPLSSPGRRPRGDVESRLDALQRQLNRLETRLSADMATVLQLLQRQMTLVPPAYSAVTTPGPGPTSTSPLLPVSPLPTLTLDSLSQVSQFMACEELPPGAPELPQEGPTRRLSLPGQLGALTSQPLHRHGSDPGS
row,SMILES,"hERG current change (%, negative = inhibition) at 10uM [%]"
1,CCOc1ccc(C(=O)Nc2ccc(N3CCCC3)cc2)cc1,3.89
2,COc1ccc(OCCn2ccnc2C)cc1.O=C(O)C(=O)O,-0.197
3,Fc1ccccc1CN1CCC(Cc2ccccc2)CC1,-24.4
4,CCCCN(C)CCNC(=O)c1ccc2c(c1)NC(=O)C(N1CCCCC1)S2 (stereo not drawn),2.48
5,CCC1CCCCN1CCCNC(=O)c1cc2c(Cl)nc3ccccc3c2s1 (stereo not drawn),-76.6
6,CCn1c(SCC(=O)N/N=C/C(C)=C\c2ccco2)nnc1-c1ccccc1,-39
7,CCOC(=O)COc1ccc(S(=O)(=O)NCc2ccco2)cc1,-1.53
8,Brc1ccc2c(c1)C(C1=NCCN1)c1ccccc1CS2.O=C(O)/C=C\C(=O)O (stereo not drawn),-20.3
9,CCCCC[C@H]1CN(CCc2ccccc2)C(=O)[C@@H]1CC(=O)NCc1ccc(OC)cc1,-61.8
10,O=C(Cc1cccs1)N/N=C\c1ccc(O)cc1,14.5
11,Cc1ccc(CN(Cc2ccccn2)C(=O)Nc2c(F)cccc2F)cc1,-0.968
12,Cc1c(C(=O)NCCCN2CCOCC2)sc2nc(-c3ccc(F)cc3)cn12,-60.9
13,CC1(c2nnc(-c3ccccc3)o2)CC(c2ccccc2)=NO1 (stereo not drawn),-11.6
14,Cl.N=c1n(CCN2CCCCC2)c2ccccc2n1CC(O)c1cccc(Br)c1 (stereo not drawn),-63.2
15,CCN(Cc1nc(-c2ccc(OC)c(OC)c2)no1)C(=O)c1ccc2c(c1)OCO2,5.32
16,CCCCCCS(=O)[C@H]1CS(=O)(=O)C[C@@H]1S(=O)CCCCCC (stereo partly drawn),-66.7
17,Cc1ccc(C(C(=O)NC2CCCCC2)N(C(=O)c2csnn2)C2CC2)o1 (stereo not drawn),-57.6
18,COc1ccccc1NC(=O)N1CCN(c2ncccn2)CC1,6.96
19,C1CCC(n2nnnc2CN2CCCC2)CC1,-1.31
20,Cc1ccccc1NC(=O)Cc1nc(COC(=O)c2ccc(Cl)nc2)cs1,2.75
21,CCc1ccc(/C=N/NC(=O)c2nnn(-c3nonc3N)c2CN2CCOCC2)cc1,-11.6
22,C[C@]12CCC(=O)C=C1CC[C@@H]1[C@@H]2CC[C@@]2(C)[C@H]1CC[C@]2(O)C(=O)CO,9.17
23,CCOC(=O)C(C)CC(C)C(=O)N1CCOCCN(C(=O)C(C)CC(C)C(=O)OCC)CCOCC1 (stereo not drawn),-9.48

row,SMILES,"hERG current change (%, negative = inhibition) at 10uM [%]"
1,COc1ccc(S(=O)(=O)N2CCN(C3CCN(Cc4ccccc4)CC3)CC2)cc1,-59.4
2,COc1ccc(S(=O)(=O)N2CCN(CC(=O)Nc3cccc(F)c3)CC2)cc1,-54.1
3,Cc1ccc(NC(=O)CSc2nnc(C3COc4ccccc4O3)o2)c(Cl)c1 (stereo not drawn),12.5
4,COc1ccc(OC)c(NC(=O)CCN2CCN(c3ccccc3OC)CC2)c1,2.82
5,COC(=O)C(=O)/C=C(\O)c1ccc(C)cc1,-2.4
6,O=c1c2ccccc2nc(-c2ccccc2)n1CCCN1CCOCC1,-20.4
7,COc1ccc(S(=O)(=O)N2CCC(N3CCN(c4ccccc4OC)CC3)CC2)cc1,-66.5
8,COc1ccc(C(=O)NCc2nnc(SCC(=O)Nc3nnc(C)s3)o2)cc1,14.5
9,Cc1ccccc1Nc1nc(N)nc(CSc2ccccc2)n1,-21
10,N#C/C(=C\c1ccc(C#N)cc1)C(=O)c1ccccc1,10.7
11,O=C(NCCNc1ccc2ccccc2c1)c1cccn2c(=O)c3sccc3nc12,-6.94
12,O=S(=O)(N1CCCCC1)N1CCN(c2cc(Cl)ccc2Cl)CC1,15.2
13,COc1ccc(OC)c(NC(=O)CSc2nnc(C3CCCCC3)o2)c1,-19
14,CS(=O)(=O)N1Cc2ccccc2CC1C(=O)OCC(=O)Nc1ccc2ccccc2c1 (stereo not drawn),7.36
15,COc1cc(Cn2nnc3ccccc32)cc(Br)c1O,3
16,COc1ccc(N2CCN(S(=O)(=O)CCNC(=O)c3ccc(Br)o3)CC2)cc1,10.6
17,COCCN1Cc2cccc(C(=O)Nc3ccc(S(=O)(=O)N4CCOCC4)cc3)c2C1=O,27.3
18,Cc1nnc(SCC(=O)Nc2cc(S(C)(=O)=O)ccc2Cl)n1Cc1ccccc1,6.22
19,O=C(NC1CCCCC1)C(c1ccc(F)cc1)N(C(=O)c1csnn1)C1CCCC1 (stereo not drawn),-7.88
20,COc1ccccc1CN1CC(=O)N2CSC[C@H]2C1=O,10.3
21,Cc1ccc(OCC(=O)Nc2ccc3c(c2)nc(CCN2CCC(C)CC2)n3C)cc1,-70.6
22,Cc1ccc2nc3c(c(Nc4cccc(O)c4)c2c1)CCC3.Cl,-70
